For assay [1], the system named is XIP peptide (Xip251-270) binding. Briefly: XIP fragment 251-270 binding compounds – biochemical, small-molecule microarray, fluorescence 635/667 nm, 0.1 µg/mL protein, primary screen (AID 1182). As to conditions: fluorescent protein binding, 635 nm, higher = more signal, called active from +8 up or from −8 down.
The subject of assay [2] is XIP peptide (Xip251-270). Briefly: compounds binding XIP fragment 251-270 – biochemical, small-molecule microarray, fluorescence 635/667 nm, 0.5 µg/mL protein, primary screen (AID 1183). The following applies: fluorescence 635 nm, higher = more signal.
Assay [3] is described as follows: blood-stage malaria parasite viability loss – strain 3D7, DAPI fluorescence, 100 nL, primary screen (AID 1184).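 Note: parasites grown inside human red blood cells in medium with human serum.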 The following applies: P. falciparum 3D7 growth, 3 d, higher = more signal.
The target of assay [4] is Homeobox protein Hox-A13 (Mus musculus) (UniProt Q62424). Briefly: disruptors of Hoxa13 oligonucleotide interaction – biochemical, fluorescence polarization, labeled oligonucleotide, primary screen (AID 1185). The following applies: Hoxa13:DNA binding, 15 min, higher = more signal, called active from +8 up or from −8 down.
Sequence of Homeobox protein Hox-A13 (Mus musculus) (Q62424 whole entry, looked up): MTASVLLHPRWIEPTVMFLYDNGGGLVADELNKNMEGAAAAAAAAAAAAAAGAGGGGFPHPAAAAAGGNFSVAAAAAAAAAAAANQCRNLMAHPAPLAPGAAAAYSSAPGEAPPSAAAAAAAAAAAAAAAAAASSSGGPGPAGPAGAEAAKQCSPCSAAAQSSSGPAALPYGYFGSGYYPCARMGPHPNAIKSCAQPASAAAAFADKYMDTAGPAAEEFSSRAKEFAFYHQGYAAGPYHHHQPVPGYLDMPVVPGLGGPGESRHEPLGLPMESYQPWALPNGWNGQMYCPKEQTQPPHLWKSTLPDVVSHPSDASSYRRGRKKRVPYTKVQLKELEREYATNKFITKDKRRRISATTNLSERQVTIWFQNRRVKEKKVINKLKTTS
Assay [5] in a line: blockers of DNA damage checkpoint Chk1 activation – imaging, HeLa, hydroxyurea, phospho-Chk1 antibody, percent positive cells, primary screen (AID 1186). As to conditions: hydroxyurea-induced phospho-Chk1 immunofluorescence imaging, higher = more signal.
Assay [6] is described as follows: blockers of DNA damage checkpoint Chk1 activation – imaging, HeLa, hydroxyurea, phospho-Chk1 nuclear intensity, primary screen (AID 1187). The following applies: hydroxyurea-induced phospho-Chk1 immunofluorescence imaging, higher = more signal.

Calls of active or inactive are those of the source. Unless noted, the rule behind the calls is not given here.

Take `CN(C)C(=O)[C@@]1(Cc2ccccc2N=[N+]=[N-])COC(c2ccc(OCCCO)cc2)=N1`: the composite z-score was 0.472 (inactive) in assay [1] and 0.605 in assay [2]. Besides, the z-score is -1.8 in assay [3], -5.84 (inactive) in assay [4], -0.408 (inactive) in assay [5] and -0.362 (inactive) in assay [6].

For the compound `COC(=O)[C@@]1(Cc2ccc(F)cc2)[C@H]2c3cc(C(=O)N4CCCC4)n(CCc4c[nH]c5ccc(OC)cc45)c3C[C@H]2CN1C(=O)c1ccccc1`, the composite z-score in assay [1] was 0.804 (inactive); in assay [2], 0.727. Moreover, the z-score in assay [3] is -1.74; in assay [4], -3.53 (inactive); in assay [5] it was -0.371 (inactive); in assay [6], -0.199 (inactive).

As to `O=C(O)[C@H](Cc1ccccc1)n1cc(-c2ccccn2)nn1`, the composite z-score is 0.355 (inactive) in assay [1] and 0.32 in assay [2]. Besides, the z-score in assay [3] is 0.214; in assay [4] it was -0.876 (inactive); in assay [5] it was 0.721 (inactive); in assay [6], 0.662 (inactive).

For `C=C(/C=C/CNS(=O)(=O)c1ccc(C)cc1)[C@H](O)[C@H]1CCCN1S(=O)(=O)c1ccccc1[N+](=O)[O-]`, the figures for the composite z-score in assay [1] and in assay [2] were -0.121 (inactive) and 0.729, respectively. For the same compound, the z-score in assay [3] is -2.04; in assay [4], -5.58 (inactive); in assay [5], -0.0778 (inactive); in assay [6], 0.181 (inactive).

Take `[N-]=[N+]=NCc1ccccc1C[C@@]1(C(=O)NCCN2CCOCC2)N=C(c2ccc(OCCCO)cc2)O[C@@H]1c1ccccc1N=[N+]=[N-]`: the figures for the composite z-score in assay [1] and in assay [2] were 1.51 (inactive) and 0.767, respectively. The z-score is -2.75 in assay [3], -2.44 (inactive) in assay [4], -0.402 (inactive) in assay [5] and -0.753 (inactive) in assay [6].

Turning to `COC(=O)[C@@]1(Cc2ccc(OC)cc2)[C@H]2c3cc(C(=O)N4CCCC4)n(CCc4cc5ccccc5[nH]4)c3C[C@H]2CN1C(=O)c1ccccc1`, the composite z-score in assay [1] is 1.64 (inactive); in assay [2] it was 0.685. In addition, the z-score in assay [3] was -1.66; in assay [4] it was -1.91 (inactive); in assay [5], -0.203 (inactive); in assay [6], -0.0973 (inactive).

In the case of `CC[C@H]1C2=C3C(CC[C@H]4C(OCc5ccc(F)cc5C(F)(F)F)OC[C@](C)([C@@H]34)N(C(=O)OC(C)(C)C)C2)C2COC(=O)OCC21` (stereo partly specified), the figures for the composite z-score in assay [1] and in assay [2] were 3.17 (inactive) and 0.393, respectively. Also, the z-score in assay [3] was -0.749; in assay [4] it was -3.54 (inactive); in assay [5], 1.23 (inactive); in assay [6] it was 0.722 (inactive).

Take `COc1cc2c(cc1OC)CN(C(=O)[C@@H]1[C@H]3C(=O)O[C@H](c4ccccc4)[C@H](c4ccccc4)N3[C@H](c3ccccc3OCCO)[C@@]13C(=O)Nc1ccc(C#CC4(O)CCCCCC4)cc13)CC2`: the values for the composite z-score in assay [1] and in assay [2] were 0.863 (inactive) and 0.822, respectively. The z-score in assay [3] was -1.67; in assay [4], 2.22 (inactive); in assay [5] it was -0.517 (inactive); in assay [6], -0.522 (inactive).

For `COc1ccc(NN2C(C(O)c3ccco3)C=CC3C(=O)N(C4CCCCC4)C(=O)C32)cc1` (stereo unspecified), the results for the composite z-score in assay [1] and in assay [2] were 0.902 (inactive) and 0.68, respectively. For the same compound, the z-score was -0.244 in assay [3], -3.76 (inactive) in assay [4], -0.266 (inactive) in assay [5] and -0.504 (inactive) in assay [6].

Consider `O=C1OCC=C[C@H]2OC34C=CCN(Cn5nnc6ccccc65)C(=O)[C@H]3N(CCCCCCO)C(=O)[C@@H]4[C@@H]12` (stereo partly specified), for which the composite z-score in assay [1] was -0.231 (inactive); in assay [2] it was -0.714. Moreover, the z-score in assay [3] was -0.508; in assay [4], -4.69 (inactive); in assay [5] it was 0.197 (inactive); in assay [6], 0.521 (inactive).

In the case of `CC(=O)n1cc(C(O)C2C=CC3C(=O)N(Cc4ccccc4)C(=O)C3N2n2cnnc2)c2ccccc21` (stereo unspecified), the composite z-score was 0.097 (inactive) in assay [1] and 0.008 in assay [2]. Moreover, the z-score in assay [3] is -0.15; in assay [4], -3.16 (inactive); in assay [5], 1.19 (inactive); in assay [6], 0.239 (inactive).

For `CCC[C@@H]1C[C@@]1(CCC)[C@@H](NP(=O)(c1ccccc1)c1ccccc1)c1ccc(Cl)cc1`, the composite z-score in assay [1] is 0.337 (inactive); in assay [2], -0.53. For the same compound, the z-score was -0.908 in assay [3], -1.08 (inactive) in assay [4], 0.946 (inactive) in assay [5] and 0.551 (inactive) in assay [6].

Take `C=C(C(=O)CC[C@H](OC(=O)c1cccnc1)c1cccc(OCCO)c1)C(C)C`: the composite z-score in assay [1] was 0.24 (inactive); in assay [2], 0.183. The z-score is -2.09 in assay [3], -3.82 (inactive) in assay [4], -0.556 (inactive) in assay [5] and -0.453 (inactive) in assay [6].

Consider `NC(N)=NCc1cn(CCc2c[nH]c3ccccc23)nn1`, for which the composite z-score in assay [1] was 1.35 (inactive); in assay [2], 0.937. In addition, the z-score in assay [3] is 0.743; in assay [4] it was -2.09 (inactive); in assay [5] it was 0.568 (inactive); in assay [6], -0.248 (inactive).

For `CCCCN1CC=CC23O[C@@H]4C=CCOC(=O)[C@@H]4[C@H]2C(=O)N(C(C)CO)[C@@H]3C1=O` (stereo partly specified), the composite z-score in assay [1] is -0.161 (inactive); in assay [2] it was -1.06. The z-score is 1 in assay [3], -5.05 (inactive) in assay [4], -0.525 (inactive) in assay [5] and -0.392 (inactive) in assay [6].

Consider `O=C1O[C@@H](c2ccccc2)[C@@H](c2ccccc2)N2[C@@H](c3ccccc3OCCO)[C@]3(C(=O)Nc4ccc(C#CC5=CCCCC5)cc43)[C@@H](C(=O)NC[C@H](O)c3ccccc3)[C@H]12`, for which the composite z-score in assay [1] is 0.409 (inactive); in assay [2], 0.0598. Moreover, the z-score is -1.7 in assay [3], 1.62 (inactive) in assay [4], -0.336 (inactive) in assay [5] and -0.415 (inactive) in assay [6].

For `CON(C)C(=O)C=C1C[C@@H](c2cccc(Cl)c2)O[C@@H](c2cccc(Cl)c2)O1`, the composite z-score in assay [1] is 2.75 (inactive); in assay [2] it was 0.454. The z-score in assay [3] is -2; in assay [4], -3.48 (inactive); in assay [5], -0.0938 (inactive); in assay [6], -0.0296 (inactive).

For `O=C1O[C@@H](c2ccccc2)[C@@H](c2ccccc2)N2[C@@H](c3ccccc3OCCO)[C@]3(C(=O)Nc4ccc(C#CCCO)cc43)[C@@H](C(=O)N3CCN(c4ncccn4)CC3)[C@H]12`, the composite z-score was 0.665 (inactive) in assay [1] and 0.617 in assay [2]. The z-score is -2.05 in assay [3], -1.33 (inactive) in assay [4], -0.0995 (inactive) in assay [5] and 0.113 (inactive) in assay [6].

Take `C=CC[C@@]1(C(=O)N2CCCCC2)N=C(c2ccc(OCCCO)cc2)O[C@@H]1c1ccccc1`: the composite z-score in assay [1] is 0.0703 (inactive); in assay [2] it was 0.735. Also, the z-score in assay [3] is -2.09; in assay [4], -5.99 (inactive); in assay [5] it was -0.377 (inactive); in assay [6] it was -0.146 (inactive).

Take `CCCc1cccc(=O)o1`: the composite z-score was 0.684 (inactive) in assay [1] and -0.0514 in assay [2]. The z-score is 0.581 in assay [3], -1.77 (inactive) in assay [4], 0.0999 (inactive) in assay [5] and 0.549 (inactive) in assay [6].

Consider `CC(C)CCC[C@@H](C)[C@H]1CC[C@@]2(C)C3=C(CC[C@]12C)[C@@]1(C)CC[C@H](OC(=O)c2ccc(Br)cc2)C(C)(C)C1CC3` (stereo partly specified), for which the results for the composite z-score in assay [1] and in assay [2] were -0.349 (inactive) and -0.198, respectively. Also, the z-score is 0.665 in assay [3], -0.708 (inactive) in assay [4], 0.0833 (inactive) in assay [5] and 0.377 (inactive) in assay [6].

These data come from PubChem BioAssay.
